# GLD-1 TGE inh: GLD-1-TGE RNA interaction inhibition (C. elegans); actives 0.44% (n = 320,000); Q17339; AID 2280; purified GLD-1 + fluorescein TGE RNA, fluorescence polarization; inhibition, % at 5.96 µM;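 active means percent inhibition above a per-plate cutoff, the plate mean of test compounds plus 3 SD, cut at about 30% in these data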;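 further: 0% = DMSO wells with GLD-1 and probe and 100% = wells lacking GLD-1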
# BCLXL inh: inhibitors of human Bcl-xL. Q07817. actives 0.7% (n = 320,000). GST-Bcl-xL / FITC-Bim BH3 peptide fluorescence polarization. inhibition, % at 10.9 µM;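 active means inhibition above the mean of all tested compounds plus 3 SD, cutoff set per campaign, cut at about 30% in these data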;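 further: 0% = DMSO wells and 100% = unlabeled Bim-BH3 peptide competitor; inhibitors lower millipolarization by displacing the labeled peptide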
# Target sequence (Q07817 whole entry, looked up): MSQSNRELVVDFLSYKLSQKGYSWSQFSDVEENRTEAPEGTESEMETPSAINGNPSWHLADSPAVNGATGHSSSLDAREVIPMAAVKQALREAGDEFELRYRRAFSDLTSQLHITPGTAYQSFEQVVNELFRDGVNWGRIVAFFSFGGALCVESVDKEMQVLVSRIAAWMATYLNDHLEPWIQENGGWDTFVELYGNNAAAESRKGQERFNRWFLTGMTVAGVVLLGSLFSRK
# eLon inh: inhibitors of E. coli Lon protease; P0A9M0; purified E. coli Lon protease, fluorescence polarization; inhibition, % at 7.94 µM; actives 0.42% (n = 360,000); AID 602123; in the data active means inhibition above about 13%, passing the limit was not always enough;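 further: 0% = enzyme with probe and DMSO and 100% = no enzyme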
# MEX-5 binding: C. elegans MEX-5 TCR-2 RNA binding activity; Q9XUB2; MEX-5/FITC-TCR2 RNA binding, fluorescence polarization; stronger effect = lower value; activity score (negative = inhibition of binding), % at 10 µM; actives 0.38% (n = 300,000); AID 1832;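 active means inhibition past about -25% in most replicates, and total fluorescence under double the plate's negative control median, limit read from the data; inconclusive means replicates evenly split on the limit, or fluorescence at least double controls; inactive means too little inhibition in most replicates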;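 further: 0% = DMSO and -100% = 5 µM competing unlabeled TCR2 RNA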
# EBV gp42 block: blocks Epstein-Barr virus glycoprotein 42 binding | inhibition, % (tested at 21.74 µM) | actives 0.42% (n = 220,000) | Fluorescence polarization binding assay, mP read-out; in the data active means inhibition above about 50%
# Target sequence (Q1HVG2 whole entry, looked up): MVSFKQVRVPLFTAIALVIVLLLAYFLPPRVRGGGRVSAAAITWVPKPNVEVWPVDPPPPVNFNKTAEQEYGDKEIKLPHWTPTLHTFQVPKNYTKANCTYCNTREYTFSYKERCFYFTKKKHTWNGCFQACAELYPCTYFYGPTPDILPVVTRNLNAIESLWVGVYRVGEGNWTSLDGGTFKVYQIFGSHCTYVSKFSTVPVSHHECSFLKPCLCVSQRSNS
# GLD1 RNA confirm: GLD-1 TGE RNA interaction inhibition, confirmation; shares compounds with GLD-1 TGE inh; inhibition, % at 5.96 µM; GLD-1/FL-TGE RNA fluorescence polarization, biochemical; actives 10% (n = 550);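 active means average inhibition across triplicates above the hit cutoff set in the primary screen, cut at about 32% in these data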;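 further: 0% = GLD-1 with RNA probe and DMSO and 100% = wells lacking GLD-1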
# eLon confirm: confirmation of E. coli Lon protease inhibitors. actives 31% (n = 1,400). purified E. coli Lon, fluorescence polarization. shares compounds with eLon inh. inhibition, % at 7.94 µM; in the data active means inhibition above about 16%;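 further: 0% = enzyme with probe and DMSO and 100% = no enzyme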
# Starred values were filed as active, the others as inactive; u = inconclusive; x = no result given; ! = a repeat was not active. Compounds with a hit are over-represented: about 1.3% of the library has one in this group of screens.
SMILES,GLD-1 TGE inh,BCLXL inh,eLon inh,MEX-5 binding,EBV gp42 block,GLD1 RNA confirm,eLon confirm
CCC(=Nc1ccc(N)cc1)C1=C(O)C(C(=O)OC)C(C)(C)CC1=O (configuration not stated),46*,56*,20*,-5,-20,-3,3
Nc1nc(-c2ccc(Oc3ccccc3)cc2)c(CC(=O)O)s1,x,x,-168,4,x,x,x
CCOC(=O)CSc1nnc(Cc2cc(=O)[nH]c(=O)[nH]2)n1-c1ccc(Cl)cc1,38*,21,15*,-10,7,7,12
CC1CN(C2=Nc3cccc4cccc2c34)CC(C)O1 (configuration not stated),47*,38*,28*,-19,35,36*,14
CCc1ccc(CN2CCCC(C(=O)Nc3ccc(-c4cscn4)cc3)C2)o1 (configuration not stated),-8,-8,-3,1,x,x,x
O=c1[nH]c2cc3ccccc3cc2nc1C(F)(F)F,58*,14,26*,-11,28,60*,37*
CC(C)OCCCNC(=O)c1ccc(Br)cc1,-1,2,6,0,4,x,x
O=C1C2CC=C(Cl)CC2C(=O)N1CCc1ccccc1 (configuration not stated),43*,33*,25*,-34*,25,21,48*
CCCCn1c(=O)[nH]c2nc3cc(NC(C)=O)ccc3nc2c1=O,53*,61*,35*,-12,79*,102*,33*
COc1c(C(CC(C)C)OC(C)=O)ccc2c1C(=O)OCc1cc(C)cc(O)c1O2 (configuration not stated),9,3,3,1,-15,x,x
CCn1c(SCC(=O)OC(C)C)nnc1-c1ccccc1OC,1,6,-7,1,-4,x,x
COc1ccc(-c2nc(CSCC(=O)N3CCN(C)CC3)c(C)o2)cc1OC,6,0,-3,-1,-31,x,x
CCOC(=O)NC(=O)C(/C=N/c1sccc1C(=O)OC)=C(\C)O,46*,17,42*,-3,-6,3,5
Cc1ccc(OCCNC(=O)c2ccccc2SCC(=O)N2CCCC2)cc1,1,2,2,0,x,x,x
CN1Cc2c(N)cccc2C(c2ccccc2)C1 (configuration not stated),39*,79*,55*!,-6,29,13,75*
COc1ccc(OC2CCN(S(=O)(=O)c3ccc(C(C)=O)cc3)CC2)cc1,-5,-4,2,2,x,x,x
O=C1c2cccc3cc([N+](=O)[O-])cc(c23)C(=O)N1/N=C/c1ccc(O)cc1O,60*,56*,17*,0,96*,11,20*
Cc1c(CCO)c(=O)[nH]n1C(=O)c1ccc(F)cc1,1,-1,-4,-1,-2,x,x
COc1ccc(NC(=O)COc2nsnc2N2CCOCC2)cc1,-1,4,-6,-1,7,x,x
Cc1ccc(N(CC(=O)N2CCCCCC2)S(C)(=O)=O)cc1,x,x,-5,x,x,x,x
CC1(C)CC2(C)Nc3ccccc3N2C(=S)N1 (configuration not stated),0,7,-6,1,2,x,x
COC(=O)c1c(C)c2c(C)cc3ccccn3c-2c1C(=O)OC,33*,51*,45*,1,8,20,-6
O=S(=O)(NCC(c1cccs1)N1CCc2ccccc2C1)c1ccccc1 (configuration not stated),5,7,14,0,x,x,x
Cc1ccc(-c2nc3ncccc3o2)cc1NC(=O)c1ccccc1,-2,1,-8,-4,0,x,x
CCCCN(C(=O)C1=COCCO1)c1c(N)n(Cc2ccccc2)c(=O)[nH]c1=O,2,0,-1,-21,x,x,x
SMILES,GLD-1 TGE inh,BCLXL inh,eLon inh,MEX-5 binding,EBV gp42 block,GLD1 RNA confirm,eLon confirm
O=c1oc2cc(O)ccc2cc1S(=O)(=O)c1ccccc1,40*,27,19*,0,x,12,43*
c1cc2c3c(cccc3c1)C(N1CCOCC1)=N2,45*,29,32*,-19,34,32*,28*
CCOC(=O)c1c2c3c(cccc3n(C)c1=O)C(=O)c1ccccc1-2,32*,55*,144*,u,x,16,65*
COc1cc(CCC(=O)Nc2nccs2)cc(OC)c1OC,3,1,-5,-2,x,x,x
CCCCC1=CC2=C(c3ccco3)C(=O)C(C)(OC(=O)c3ccc(OC)cc3)C(=O)C2=CN1C1CC1 (configuration not stated),32*,41*,56*,-59*,4,12,8
CC(=O)N1CCN(C2=Nc3cccc4cccc2c34)CC1,43*,37*,18*,-21,28,38*,23*
Cc1onc(-c2ccccc2Cl)c1C(=O)NCc1ccc2c(c1)cc(C)n2C,68*,66*,36*,0,-1,16,15
CCNC(=O)C1(C)CCCN(Cc2cccc(Oc3ccccc3)c2)C1 (configuration not stated),x,x,-5,x,x,x,x
CCCCN(C(=O)c1ccc([N+](=O)[O-])o1)c1c(N)n(CC(C)C)c(=O)[nH]c1=O,37*,34*,40*,-28*,x,65*,29*
CCCCC1=CC2=C(c3ccco3)C(=O)C(C)(OC(=O)c3ccc(OC)cc3)C(=O)C2=CN1C(CO)CO (configuration not stated),34*,25,31*,-23,-3,15,5
CC(Oc1cccnc1[N+](=O)[O-])C(=O)Nc1ccc(Cl)cn1 (configuration not stated),5,7,2,x,x,x,x
CC(=O)NC1=C(Nc2ccc(N(C)C)cc2)C(=O)c2ccccc2C1=O,7,9,-4,-2,x,x,x
CN(C)CCCN1C(=O)c2cccc3c([N+](=O)[O-])ccc(c23)C1=O,48*,76*,131*,x,49,22,43*
O=C(CN1C(=O)C2CC=C(Cl)CC2C1=O)NCc1ccccc1 (configuration not stated),42*,41*,34*,-27*,20,33*,38*
N#Cc1c(N)sc(=S)c2c1CCCCC2,56*,87*,20*,-26*,49,24,-49
O=C1NC(=S)/C(=C\c2ccc(-c3ccccc3Cl)o2)S1,60*,58*,48*,-42*,60*,29,20*
COc1ccc(N2C(=O)c3ccccc3C2O)cc1 (configuration not stated),9,4,-9,3,x,x,x
O=C(NC1CCCC1)C(c1ccccc1)N(C(=O)c1csnn1)c1ccccc1F (configuration not stated),2,-1,-3,3,x,x,x
Cc1ccc2c3c(cccc13)-c1ccccc1C2=O,43*,37*,40*,-10,62*,39*,20*
COc1cc(OC)cc(C(=O)NCc2ccc3c(c2)cc(C)n3C)c1,52*,30*,46*,1,9,7,6
